Consider 7 molecules from PubChem BioAssay (Tox21).

Values without a mark were called inactive. Inconclusive results are not listed. The source made the active and inactive calls. Unless noted, calls follow the shape of the dose curve; as a rule, active = well fitted curve in the direction sought with a large enough effect in the repeat runs; inconclusive = weak or mixed curves; inactive = no such curve, though single readings can be large; an effect the other way counts as inactive or inconclusive.

Assay [1] concerns the target Luciferin 4-monooxygenase (Photinus pyralis) (UniProt P08659). As to the kind of experiment: qHTS assay to identify small molecule inhibitors of firefly luciferase (AID 1224835). Also: nearly all actives have a fitted effect of over 25% in size. Also: potency is read from the fitted curve at half-maximal effect. Put shortly: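 Biochemical qHTS: compounds run as interplate titrations against purified firefly enzyme, with D-luciferin and ATP each at its KM concentration. Light output recorded by CCD imaging.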
A general note: Quantitative high-throughput screening tests each substance at several concentrations.

A short description of assay [2]: qHTS assay to identify small molecule agonists of the constitutive androstane receptor (CAR) signaling pathway - cell viability counter screen (AID 1224836). Also: nearly all actives have a fitted effect of over 45% in size. Also: potency is read from the fitted curve at half-maximal effect. Put shortly:
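Double-stable HepG2 hepatoma cells (hCAR plus CYP2B6-2.2kb) are treated for 23 h at 37 C with test compounds in 15-point concentration series. PK11195 at 0.75 uM final is co-added. Cell viability is quantified by CellTiter-Fluor.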

A short description of assay [3]: qHTS assay to identify small molecule antagonists of the constitutive androstane receptor (CAR) signaling pathway - cell viability counter screen (AID 1224837). Also: nearly all actives have a fitted effect of over 45% in size. Also: potency is read from the fitted curve at half-maximal effect. Put shortly: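 In quantitative HTS format, compounds at 15 concentrations were applied to HepG2 cells double-transfected with hCAR and CYP2B6-2.2kb under 50 nM CITCO stimulation; live-cell protease activity was read after 23 hr via CellTiter-Fluor.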

In assay [4] the target is Nuclear receptor subfamily 1 group I member 3 (Homo sapiens) (UniProt Q14994). As to the kind of experiment: qHTS assay to identify small molecule antagonists of the constitutive androstane receptor (CAR) signaling pathway (AID 1224838). Also: nearly all actives have a fitted effect of over 40% in size. Also: potency is read from the fitted curve at half-maximal effect. The method, boiled down: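 CITCO-stimulated (50 nM final) HepG2 cells stably transfected with hCAR and CYP2B6-2.2kb luciferase were exposed to compounds at 15 concentrations for 24 h at 37 C/5% CO2. A luciferase reagent was added and luminescence recorded after 30 min.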

The target is the same in assay [5]. As to the kind of experiment: qHTS assay to identify small molecule agonists of the constitutive androstane receptor (CAR) signaling pathway (AID 1224839). Also: nearly all actives have a fitted effect of over 15% in size. Also: potency is read from the fitted curve at half-maximal effect.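 As to activation: HepG2 cells stably carrying human CAR and a CYP2B6 luciferase reporter; % is scaled to controls: 0 for no effect and ±100 for the full control effect.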 The method, boiled down: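 Readout: firefly luciferase luminescence via ONE-Glo. System: HepG2 double-stable for hCAR and CYP2B6-2.2kb. Conditions: 15-point compound titration, PK11195 at 0.75 uM final, 24 h incubation.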

Assay [6] can be described thus: qHTS assay to identify small molecule antagonists of the estrogen related receptor signaling pathway with the pleiotropic PPARgamma coactivator (PGC) from Tox21 10K library - cell viability counter screen (AID 1224840; active = well fitted cell-killing curve with a large enough effect in the repeat runs, not every such curve was filed as active; also: nearly all actives have a fitted effect of over 40% in size; also: potency is read from the fitted curve at half-maximal effect). The method, boiled down: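 Viability counter screen, PGC/ERR cells: 17.5 h compound exposure at 37 C, CellTiter-Fluor fluorescence endpoint.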
Assay [7] in a line: qHTS assay to identify small molecule agonists of the estrogen related receptor signaling pathway with the pleiotropic PPARgamma coactivator (PGC) from Tox21 10K library (AID 1224842). Also: % is scaled to controls: 0 for no effect and ±100 for the full control effect; nearly all actives have a fitted effect of over 15% in size. Put shortly: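 PGC/ERR reporter cell line, 2,000 cells per well, incubated 6 h at 37 C before 23 nL compound in DMSO was added. After 18 h at 37 C, One-Glo luminescence read following 30 min at room temperature.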

The nature of assay [8]: qHTS assay to identify small molecule agonists of the hypoxia (HIF-1) signaling pathway - cell viability counter screen (AID 1224844; calls by dose curve; also: nearly all actives have a fitted effect of over 50% in size; also: potency is read from the fitted curve at half-maximal effect). The method, boiled down: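 Same wells as the HIF-1 reporter screen; ME-180 cells carrying HRE-bla, 17 hr treatment at 37C; CellTiter-Glo luminescence read after 30 min at room temperature.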
Assay [9] is described as follows: qHTS assay to identify small molecule antagonists of the estrogen related receptor (ERR) signaling pathway from Tox21 library (AID 1224848). Also: potency is read from the fitted curve at half-maximal effect; nearly all actives have a fitted effect of over 50% in size. The method, boiled down: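 Quantitative high-throughput format: ERR reporter cells (2,000/well) pre-incubated 6 h, treated 18 h at 37 C with compounds in DMSO alongside positive and negative controls, then read by ONE-Glo luminescence.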

Assay [10] is described as follows: qHTS RealTime-Glo MT Cell Viability Assay in HepG2 cells - 24 hour (AID 1224867). Also: nearly all actives have a fitted effect of over 50% in size. Also: potency is read from the fitted curve at half-maximal effect. Put shortly:
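HepG2 cells were seeded at 600 cells/well together with NanoLuc luciferase and a cell-permeant prosubstrate, preincubated 5 h at 37 C/5% CO2, then pin-dosed with compounds in DMSO. Nonlytic luminescence from viable cells was read at each time point.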

Assay [11] is described as follows: qHTS assay to identify small molecule antagonists of the estrogen related receptor (ERR) signaling pathway from Tox21 library - cell viability counter screen (AID 1224834). Also: nearly all actives have a fitted effect of over 30% in size. Also: potency is read from the fitted curve at half-maximal effect. Put shortly:
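In this quantitative HTS format, ERR cells receive compounds in DMSO and are incubated for 17.5 h at 37 C. Live-cell protease activity is then detected with CellTiter-Fluor.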

Assay [12] in a line: qHTS assay to identify small molecule agonists of H2AX (AID 1224845; active = well fitted activation curve with a large enough effect in the signal ratio in the repeat runs, not every such curve was filed as active; the % refers to the signal ratio; also: potency is read from the fitted curve at half-maximal effect). The method, boiled down:
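Wild-type CHO-K1 cells, plated overnight, exposed 3hr at 37C to 15 concentrations (0.76% DMSO final). Lysed, then HTRF anti-pH2AX (S139) cryptate and anti-H2AX-d2 antibodies, 24 hr room temperature; 665/620 nm emission read.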

The nature of assay [13]: qHTS assay to identify small molecule agonists of H2AX - cell viability counter screen (AID 1224847; calls by dose curve; also: nearly all actives have a fitted effect of over 30% in size; also: potency is read from the fitted curve at half-maximal effect). The method, boiled down:
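For this counter screen, overnight-attached CHO-K1 cells received test compounds (15 concentrations, 0.76% DMSO final); 3 hr later at 37C, CellTiter-Glo reagent was added and luminescence recorded after 30 min at room temperature.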

The nature of assay [14]: A CellTox Green Cytotoxicity Assay to monitor cytotoxicity in HEK293 cells - 0 hour (AID 1224869). Also: % is scaled to controls: 0 for no effect and ±100 for the full control effect; nearly all actives have a fitted effect of over 50% in size. The method, boiled down: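 Homogeneous no-lysis format: HEK293 cell suspension mixed with CellTox Green reagent, seeded, incubated 5 h at 37 C/5% CO2, then dosed by pintool with compound in DMSO.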
Assay [15] in a line: qHTS RealTime-Glo MT Cell Viability Assay in HepG2 cells - 40 hour (AID 1224870). Also: nearly all actives have a fitted effect of over 50% in size. Also: potency is read from the fitted curve at half-maximal effect. The method, boiled down:
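HepG2 cells (600/well) mixed with RealTime-Glo MT reagent, settled 5 h at 37 C/5% CO2 before compound addition. Nonlytic NanoLuc luminescence from viable-cell prosubstrate reduction read repeatedly during 40 h treatment at 37 C.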

The nature of assay [16]: qHTS assay to identify small molecule antagonists of the estrogen related receptor signaling pathway with the pleiotropic PPARgamma coactivator (PGC) from Tox21 10K library (AID 1224841; call rule not given here). Put shortly:
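In the PGC/ERR line, DMSO solutions of test chemicals are pin-delivered to 2,000 cells/well six hours after dispensing. Following eighteen hours' incubation, One-Glo reagent is added and luminescence recorded.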

The target of assay [17] is Thyrotropin receptor (Homo sapiens) (UniProt P16473). Briefly: qHTS assay to identify small molecule agonists of the thyroid stimulating hormone receptor (TSHR) signaling pathway (AID 1224843; calls by dose curve; also: % is scaled to controls: 0 for no effect and ±100 for the full control effect; nearly all actives have a fitted effect of over 45% in size). Put shortly: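 Agonist-mode screen: TSHR HEK293 cells received test chemicals for half an hour at room temperature, then HTRF cAMP detection reagents for one hour prior to fluorescence measurement. Each chemical ran as a 15-concentration series, triplicated.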

A short description of assay [18]: qHTS RealTime-Glo MT Cell Viability Assay in HEK293 cells - 32 hour (AID 1224868). Also: nearly all actives have a fitted effect of over 50% in size. Also: potency is read from the fitted curve at half-maximal effect. Put shortly: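 HEK293 cells were seeded at 600 cells/well together with NanoLuc luciferase and cell-permeant prosubstrate, preincubated 5 h at 37 C/5% CO2, then given compound in DMSO by pintool. Luminescence from viable-cell prosubstrate reduction was read repeatedly over 40 h.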

Assay [19] is described as follows: qHTS assay to identify small molecule agonists of the hypoxia (HIF-1) signaling pathway (AID 1224846; active = well fitted activation curve with a large enough effect in the signal ratio in the repeat runs, not every such curve was filed as active; the % refers to the signal ratio; also: % is scaled to controls: 0 for no effect and ±100 for the full control effect). Put shortly:
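In ME-180 cells bearing an HRE-bla construct, 17 h treatment with DMSO-dissolved compounds at 37C was followed by CCF4-AM loading to quantify reporter induction.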

Assay [20] in a line: qHTS assay to identify small molecule agonists of the estrogen related receptor (ERR) signaling pathway from Tox21 library (AID 1224849; calls by dose curve; also: % is scaled to controls: 0 for no effect and ±100 for the full control effect; nearly all actives have a fitted effect of over 15% in size). Conditions: ERR reporter cell line, ONE-Glo luciferase, 18 h; at 92.4 µM (top of the series) unless noted. Put shortly:
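Reporter cells (ERR, NTP source) treated with Tox21 10K compounds 18 h, 37 C. Readout: ONE-Glo luminescence, 30 min RT.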

Thyrotropin receptor (Homo sapiens), sequence (P16473 whole entry, looked up): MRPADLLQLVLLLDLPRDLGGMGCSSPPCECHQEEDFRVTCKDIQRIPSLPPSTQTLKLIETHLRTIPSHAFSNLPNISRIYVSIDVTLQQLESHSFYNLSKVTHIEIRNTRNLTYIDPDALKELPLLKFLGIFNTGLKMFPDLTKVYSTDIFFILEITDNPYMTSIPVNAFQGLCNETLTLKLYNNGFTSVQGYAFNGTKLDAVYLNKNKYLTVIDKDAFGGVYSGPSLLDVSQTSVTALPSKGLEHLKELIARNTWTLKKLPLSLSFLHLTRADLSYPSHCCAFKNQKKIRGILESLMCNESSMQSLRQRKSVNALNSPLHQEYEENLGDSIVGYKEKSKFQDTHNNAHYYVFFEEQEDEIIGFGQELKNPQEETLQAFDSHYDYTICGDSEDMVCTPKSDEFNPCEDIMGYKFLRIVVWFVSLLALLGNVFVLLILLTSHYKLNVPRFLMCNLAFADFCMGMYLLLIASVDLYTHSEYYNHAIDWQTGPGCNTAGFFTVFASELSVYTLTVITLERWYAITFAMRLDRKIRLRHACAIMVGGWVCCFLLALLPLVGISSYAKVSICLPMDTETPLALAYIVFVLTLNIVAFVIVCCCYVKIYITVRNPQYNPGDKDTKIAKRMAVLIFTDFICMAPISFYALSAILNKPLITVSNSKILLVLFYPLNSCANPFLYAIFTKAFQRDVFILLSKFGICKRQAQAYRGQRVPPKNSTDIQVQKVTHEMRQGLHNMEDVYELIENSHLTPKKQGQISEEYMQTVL
Nuclear receptor subfamily 1 group I member 3 (Homo sapiens), sequence (Q14994 whole entry, looked up): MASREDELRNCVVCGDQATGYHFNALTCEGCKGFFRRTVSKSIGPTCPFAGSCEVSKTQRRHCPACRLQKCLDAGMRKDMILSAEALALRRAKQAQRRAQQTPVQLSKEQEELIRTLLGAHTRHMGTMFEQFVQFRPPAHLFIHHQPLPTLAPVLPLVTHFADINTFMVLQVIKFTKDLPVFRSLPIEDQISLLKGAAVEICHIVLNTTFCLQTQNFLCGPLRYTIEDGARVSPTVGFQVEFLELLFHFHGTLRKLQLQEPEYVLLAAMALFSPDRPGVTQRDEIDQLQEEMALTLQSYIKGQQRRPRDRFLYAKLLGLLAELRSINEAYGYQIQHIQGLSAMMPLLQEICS
Luciferin 4-monooxygenase (Photinus pyralis), sequence (P08659 whole entry, looked up): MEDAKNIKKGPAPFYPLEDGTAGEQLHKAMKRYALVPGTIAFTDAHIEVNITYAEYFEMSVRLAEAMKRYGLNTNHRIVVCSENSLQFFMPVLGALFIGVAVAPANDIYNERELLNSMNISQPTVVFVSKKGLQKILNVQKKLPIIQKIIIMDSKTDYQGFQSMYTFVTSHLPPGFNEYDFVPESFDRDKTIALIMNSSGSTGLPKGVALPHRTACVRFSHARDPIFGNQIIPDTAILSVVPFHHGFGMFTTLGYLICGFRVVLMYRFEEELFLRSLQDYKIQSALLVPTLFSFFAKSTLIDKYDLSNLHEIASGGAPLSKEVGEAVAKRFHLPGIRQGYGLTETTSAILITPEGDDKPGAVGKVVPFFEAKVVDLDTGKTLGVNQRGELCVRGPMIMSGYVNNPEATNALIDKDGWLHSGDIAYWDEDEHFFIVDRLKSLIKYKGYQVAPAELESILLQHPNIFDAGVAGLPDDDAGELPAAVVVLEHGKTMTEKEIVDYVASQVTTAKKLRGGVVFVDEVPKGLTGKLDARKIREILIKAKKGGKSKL

As to `O=S(=O)(c1ccc(Cl)cc1)c1ccc(Cl)cc1`, the Potency entry in assay [1], in assay [2], in assay [3], in assay [4], in [6] and in [7] was “inactive” each time. Further, the Potency entry in assay [8] and in [10] was “inactive” throughout. The figures for the Potency in [5] and in [9] were 49.2 µM (active) and 13.9 µM (active), respectively.
Take `CCCCCCCCCCCCCC[P+](CCCCCC)(CCCCCC)CCCCCC` (tested in a mixture with another compound): the Potency is 24.3 µM (active) in assay [11]; 17.2 µM (active) in assay [2]; 17.2 µM (active) in assay [3]; 24.3 µM (active) in assay [6]; 17.9 µM (active) in [12]; 5.05 µM (active) in assay [13]. Besides, the Potency in [10] is 30.9 µM (active); in [15] it was 24.6 µM (active). Further, in assay [14], the Potency result was “inactive”.
Consider `COc1cc(C=O)cc2c1[C@H](COC(N)=O)[C@]1(OC(C)=O)ON2C[C@H]2[C@@H]1N2C(C)=O`, for which the Potency result in [1], in [5], in assay [6], in assay [7], in assay [17] and in assay [13] was “inactive” each time. Also, the Potency result in assay [14] was “inactive”. The Potency was 0.611 µM (active) in assay [2]; 0.433 µM (active) in assay [3]; 0.0486 µM (active) in assay [4]; 1.93 µM (active) in [16]; 3.89 µM (active) in assay [8]; 0.273 µM (active) in assay [9]. In assay [18], the Potency was 0.0549 µM (active).
Turning to `SCc1ccco1`, the Potency entry in assay [1], in assay [2], in assay [3], in assay [4], in assay [17] and in [8] was “inactive” throughout. Also, the Potency entry in [12], in assay [13], in assay [10], in [18], in assay [14] and in assay [15] was “inactive” each time. The call in [19] was inactive.
For `CC(C)Oc1cccc(NC(=O)c2ccccc2C(F)(F)F)c1`, the Potency result in assay [1], in assay [2], in assay [3], in assay [4], in assay [6] and in assay [12] was “inactive” throughout. The Potency entry in assay [10] and in [15] was “inactive” throughout. Also, the Potency in [5] was 61.1 µM (active); in [9] it was 24.3 µM (active); in assay [18], 24.5 µM (active). Moreover, the activity change, positive = activation in assay [20] is -38.3%.
For `BrC(Br)C(Br)(Br)Br`, the figures for the Potency in assay [1] and in [18] were 22.6 µM (active) and 43.9 µM (active), respectively. Further, the Potency result in [2], in assay [3], in assay [5], in assay [6], in assay [10] and in assay [14] was “inactive” in each case.
`CCCCCCCCCBr`: the Potency result in assay [11], in [2], in assay [4], in assay [5], in assay [6] and in assay [17] was “inactive” throughout. Also, the Potency result in assay [8], in assay [12], in assay [13], in assay [10], in [18] and in assay [14] was “inactive” in each case. The Potency result in assay [15] is “inactive”. In assay [19], the outcome was inactive.
